About 7,900 targets were measured; listed, in parts, are those with a hit and a random draw of the rest. About 0.6% of all pairs of compound and target were hits.
Assays:
Assay in all cases: log2 fold change, soluble protein after heating vs DMSO (PISA); higher = thermal stabilisation; K562 cells, 10 uM, 30 min; active = over 0.2 and 3.5 SD of the protein, either way, in both replicates (recomputed)
YAE1 = YAE1 (UniProt Q9NRH1)
Summary of the method: (§1)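 Soluble protein was defined as the supernatant after 21,000xg for 90 min. It came from K562 cells at 2×10^6 cells/mL given 10 μM compound for 30 min, heated in aliquots for 3 min across 48°C-58°C, pooled, and extracted in PBS with 0.5% NP-40 at 4°C, and was quantified by TMTpro 16plex LC-MS/MS with equalised channel sums. Thermal stability against control samples, from duplicates, is reported as log2 fold change.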

YBX1 = YBX1 (UniProt P67809)
Summary of the method: as §1

YES1 = YES1 (UniProt P07947)
Summary of the method: as §1

YIPF4 = YIPF4 (UniProt Q9BSR8)
Summary of the method: as §1

YIPF5 isoform 3 = YIPF5 isoform 3 (UniProt Q969M3)
Summary of the method: as §1

YIPF6 = YIPF6 (UniProt Q96EC8)
Summary of the method: as §1

YLPM1 = YLPM1 (UniProt P49750)
Summary of the method: as §1

YOD1 = YOD1 (UniProt Q5VVQ6)
Summary of the method: as §1

YPEL5 = YPEL5 (UniProt P62699)
Summary of the method: as §1

Measured: log2 fold change

Sequence of YLPM1 (P49750 whole entry, looked up): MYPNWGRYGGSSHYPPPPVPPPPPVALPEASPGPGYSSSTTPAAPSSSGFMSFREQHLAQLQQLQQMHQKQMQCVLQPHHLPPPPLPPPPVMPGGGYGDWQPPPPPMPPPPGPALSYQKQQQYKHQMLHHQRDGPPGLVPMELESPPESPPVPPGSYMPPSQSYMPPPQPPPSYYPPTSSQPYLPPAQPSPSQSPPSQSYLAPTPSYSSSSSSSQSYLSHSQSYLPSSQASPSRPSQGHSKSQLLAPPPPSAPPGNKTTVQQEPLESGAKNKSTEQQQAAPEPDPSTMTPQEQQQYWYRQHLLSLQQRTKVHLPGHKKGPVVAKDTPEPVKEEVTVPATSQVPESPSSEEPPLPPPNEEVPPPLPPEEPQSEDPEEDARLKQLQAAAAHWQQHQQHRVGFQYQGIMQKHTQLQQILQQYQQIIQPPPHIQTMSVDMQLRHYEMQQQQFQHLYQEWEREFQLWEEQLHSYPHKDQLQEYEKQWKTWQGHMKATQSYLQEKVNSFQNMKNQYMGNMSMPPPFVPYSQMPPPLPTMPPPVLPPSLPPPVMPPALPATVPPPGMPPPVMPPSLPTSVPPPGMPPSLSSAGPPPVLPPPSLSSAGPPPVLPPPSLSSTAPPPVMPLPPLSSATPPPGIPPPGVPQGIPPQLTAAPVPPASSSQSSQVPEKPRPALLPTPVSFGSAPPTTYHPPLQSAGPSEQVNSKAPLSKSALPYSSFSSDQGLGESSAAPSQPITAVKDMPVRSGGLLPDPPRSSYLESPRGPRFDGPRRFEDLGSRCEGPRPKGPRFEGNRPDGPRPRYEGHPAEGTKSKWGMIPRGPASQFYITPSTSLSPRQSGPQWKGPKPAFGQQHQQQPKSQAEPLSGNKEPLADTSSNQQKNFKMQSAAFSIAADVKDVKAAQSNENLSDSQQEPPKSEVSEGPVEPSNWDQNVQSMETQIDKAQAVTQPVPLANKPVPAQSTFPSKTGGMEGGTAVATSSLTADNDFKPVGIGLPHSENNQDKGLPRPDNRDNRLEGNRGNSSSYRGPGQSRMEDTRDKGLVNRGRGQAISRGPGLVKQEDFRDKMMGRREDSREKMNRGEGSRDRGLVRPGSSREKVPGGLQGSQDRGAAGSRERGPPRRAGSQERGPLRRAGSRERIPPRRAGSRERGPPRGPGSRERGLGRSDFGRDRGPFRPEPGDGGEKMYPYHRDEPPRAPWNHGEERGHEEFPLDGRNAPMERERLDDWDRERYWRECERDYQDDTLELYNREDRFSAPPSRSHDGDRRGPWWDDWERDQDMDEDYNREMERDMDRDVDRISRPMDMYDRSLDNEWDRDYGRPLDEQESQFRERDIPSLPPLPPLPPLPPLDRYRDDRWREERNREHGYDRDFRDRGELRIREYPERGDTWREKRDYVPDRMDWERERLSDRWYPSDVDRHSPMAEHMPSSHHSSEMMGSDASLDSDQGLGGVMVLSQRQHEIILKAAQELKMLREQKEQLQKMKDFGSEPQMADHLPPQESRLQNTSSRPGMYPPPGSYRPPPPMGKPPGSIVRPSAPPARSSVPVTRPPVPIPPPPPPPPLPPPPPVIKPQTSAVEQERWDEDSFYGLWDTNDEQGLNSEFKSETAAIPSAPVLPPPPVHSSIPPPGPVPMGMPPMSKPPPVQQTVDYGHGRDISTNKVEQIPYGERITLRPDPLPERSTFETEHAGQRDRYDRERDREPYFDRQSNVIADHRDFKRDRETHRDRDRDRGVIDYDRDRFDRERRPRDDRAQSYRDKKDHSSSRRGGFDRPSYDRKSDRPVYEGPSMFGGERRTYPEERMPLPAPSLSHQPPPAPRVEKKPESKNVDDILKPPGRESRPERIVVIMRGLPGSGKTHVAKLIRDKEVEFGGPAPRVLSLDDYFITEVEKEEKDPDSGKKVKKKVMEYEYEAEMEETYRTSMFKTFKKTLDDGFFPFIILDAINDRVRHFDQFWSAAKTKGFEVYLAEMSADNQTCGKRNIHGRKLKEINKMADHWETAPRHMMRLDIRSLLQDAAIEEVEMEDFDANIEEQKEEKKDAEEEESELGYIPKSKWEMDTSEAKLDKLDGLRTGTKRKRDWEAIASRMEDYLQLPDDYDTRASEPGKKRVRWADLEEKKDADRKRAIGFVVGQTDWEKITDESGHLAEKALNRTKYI
Sequence of YIPF6 (Q96EC8 whole entry, looked up): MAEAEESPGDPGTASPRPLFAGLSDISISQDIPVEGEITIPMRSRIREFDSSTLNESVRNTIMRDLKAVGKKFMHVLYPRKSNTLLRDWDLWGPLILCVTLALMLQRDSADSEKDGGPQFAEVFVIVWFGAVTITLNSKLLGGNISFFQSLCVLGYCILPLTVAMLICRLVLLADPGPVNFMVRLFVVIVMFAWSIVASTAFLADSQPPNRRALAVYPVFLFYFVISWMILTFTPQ
Sequence of YES1 (P07947 whole entry, looked up): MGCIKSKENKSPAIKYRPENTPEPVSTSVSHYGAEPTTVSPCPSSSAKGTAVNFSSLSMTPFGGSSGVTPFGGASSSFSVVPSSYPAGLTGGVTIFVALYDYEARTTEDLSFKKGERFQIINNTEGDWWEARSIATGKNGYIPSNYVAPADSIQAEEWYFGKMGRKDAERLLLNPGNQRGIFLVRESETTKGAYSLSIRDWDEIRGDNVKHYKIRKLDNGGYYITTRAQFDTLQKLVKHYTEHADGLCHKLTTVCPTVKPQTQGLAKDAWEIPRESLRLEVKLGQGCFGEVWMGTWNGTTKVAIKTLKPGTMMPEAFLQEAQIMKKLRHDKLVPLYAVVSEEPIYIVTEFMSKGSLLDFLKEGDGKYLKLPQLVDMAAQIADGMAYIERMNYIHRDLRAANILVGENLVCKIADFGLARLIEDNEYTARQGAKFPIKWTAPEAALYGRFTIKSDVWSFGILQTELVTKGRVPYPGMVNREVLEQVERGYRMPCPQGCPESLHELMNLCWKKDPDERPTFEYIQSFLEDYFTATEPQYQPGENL
Sequence of YPEL5 (P62699 whole entry, looked up): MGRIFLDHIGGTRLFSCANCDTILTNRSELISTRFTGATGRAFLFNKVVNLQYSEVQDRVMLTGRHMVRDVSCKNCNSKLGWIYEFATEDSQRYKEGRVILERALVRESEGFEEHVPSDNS
Sequence of YBX1 (P67809 whole entry, looked up): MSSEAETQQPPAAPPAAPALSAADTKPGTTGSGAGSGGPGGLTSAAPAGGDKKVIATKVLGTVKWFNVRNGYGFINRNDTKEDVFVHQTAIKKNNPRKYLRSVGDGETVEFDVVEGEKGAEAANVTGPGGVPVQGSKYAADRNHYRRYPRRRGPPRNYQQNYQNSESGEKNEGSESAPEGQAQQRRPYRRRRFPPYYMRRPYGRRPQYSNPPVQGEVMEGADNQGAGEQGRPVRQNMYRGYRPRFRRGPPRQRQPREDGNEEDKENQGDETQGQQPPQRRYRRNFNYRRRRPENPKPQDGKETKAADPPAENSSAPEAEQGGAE
Sequence of YAE1 (Q9NRH1 whole entry, looked up): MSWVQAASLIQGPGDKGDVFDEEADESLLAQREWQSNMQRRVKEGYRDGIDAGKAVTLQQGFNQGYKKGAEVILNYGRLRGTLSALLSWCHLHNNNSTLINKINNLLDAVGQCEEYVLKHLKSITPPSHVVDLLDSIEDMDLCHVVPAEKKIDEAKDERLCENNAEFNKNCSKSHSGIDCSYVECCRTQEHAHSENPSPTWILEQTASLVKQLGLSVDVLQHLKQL
Sequence of YIPF4 (Q9BSR8 whole entry, looked up): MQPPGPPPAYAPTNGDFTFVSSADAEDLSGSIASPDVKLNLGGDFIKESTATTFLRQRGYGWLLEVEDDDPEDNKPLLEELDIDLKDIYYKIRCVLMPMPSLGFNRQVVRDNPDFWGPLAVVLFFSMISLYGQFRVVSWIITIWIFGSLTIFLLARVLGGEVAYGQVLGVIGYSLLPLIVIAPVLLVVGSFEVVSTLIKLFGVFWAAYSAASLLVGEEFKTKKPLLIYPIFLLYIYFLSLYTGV
Sequence of YOD1 (Q5VVQ6 whole entry, looked up): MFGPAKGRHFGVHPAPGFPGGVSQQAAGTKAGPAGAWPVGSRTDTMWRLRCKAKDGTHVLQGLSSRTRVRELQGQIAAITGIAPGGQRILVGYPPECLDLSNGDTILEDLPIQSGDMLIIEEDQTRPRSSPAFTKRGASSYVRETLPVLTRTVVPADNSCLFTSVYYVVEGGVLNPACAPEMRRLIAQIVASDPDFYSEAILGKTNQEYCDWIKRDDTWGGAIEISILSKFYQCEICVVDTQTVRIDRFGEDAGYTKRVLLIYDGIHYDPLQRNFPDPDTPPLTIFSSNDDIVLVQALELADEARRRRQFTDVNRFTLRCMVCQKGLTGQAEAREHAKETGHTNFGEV
Sequence of YIPF5 isoform 3 (Q969M3 whole entry, looked up, canonical isoform): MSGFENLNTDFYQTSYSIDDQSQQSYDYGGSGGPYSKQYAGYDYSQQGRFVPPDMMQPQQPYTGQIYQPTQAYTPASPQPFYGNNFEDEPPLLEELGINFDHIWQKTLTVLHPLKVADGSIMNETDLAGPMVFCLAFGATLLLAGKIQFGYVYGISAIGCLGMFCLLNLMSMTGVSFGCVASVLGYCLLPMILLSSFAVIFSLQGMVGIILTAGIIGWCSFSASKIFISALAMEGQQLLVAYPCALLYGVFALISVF

COC(=O)N[C@@H](C)CNc1nccc(-c2cn(C(C)C)nc2-c2cc(Cl)cc(NS(C)(=O)=O)c2F)n1 [encorafenib]
inactive: YAE1 0.007 | YBX1 0.041 | YES1 0.242 | YIPF4 -0.038 | YIPF5 isoform 3 0.012 | YIPF6 -0.042 | YLPM1 0.052 | YOD1 0.02 | YPEL5 -0.001

CO[C@H]1C[C@@H]2CC[C@@H](C)[C@@](O)(O2)C(=O)C(=O)N2CCCC[C@H]2C(=O)O[C@H]([C@H](C)C[C@@H]2CC[C@H](n3cnnn3)[C@H](OC)C2)CC(=O)[C@H](C)/C=C(\C)[C@@H](O)[C@@H](OC)C(=O)[C@H](C)C[C@H](C)/C=C/C=C/C=C/1C [zotarolimus]
inactive: YAE1 0 | YBX1 -0.048 | YES1 0.053 | YIPF4 0.015 | YIPF5 isoform 3 0.006 | YIPF6 -0.026 | YLPM1 -0.001 | YOD1 0.05 | YPEL5 0.05

Cc1ccc(NC(=O)c2ccc(CN3CC[C@H](N(C)C)C3)c(C(F)(F)F)c2)cc1Nc1nccc(-c2cncnc2)n1 [bafetinib]
inactive: YAE1 0.013 | YBX1 0.146 | YES1 0.049 | YIPF4 -0.045 | YIPF5 isoform 3 -0.028 | YIPF6 -0.169 | YLPM1 0.083 | YOD1 -0.07 | YPEL5 0.064

CC(C)c1cnn2c(NCc3ccccc3)cc(NCCCCCCN)nc12
inactive: YAE1 0.057 | YBX1 0.038 | YES1 0 | YIPF4 -0.032 | YIPF5 isoform 3 0.008 | YIPF6 -0.044 | YLPM1 -0.086 | YOD1 -0.153 | YPEL5 -0.083

Cc1nc(Nc2n[nH]c3c2CN(C(=O)N[C@H](CN(C)C)c2ccccc2)C3(C)C)c2sccc2n1
inactive: YAE1 0.104 | YBX1 0.149 | YIPF4 0.004 | YIPF5 isoform 3 0.016 | YIPF6 -0.042 | YLPM1 -0.075 | YOD1 -0.089 | YPEL5 -0.118
active: YES1 -0.746

CCCCN(Cc1ccc(C(=O)NO)cc1)C(=O)Nc1ccccc1 [Nexturastat A]
inactive: YAE1 0.564 | YBX1 0.231 | YES1 0.142 | YIPF4 0.021 | YIPF5 isoform 3 0.091 | YIPF6 -0.011 | YLPM1 0.046 | YOD1 -0.011 | YPEL5 -0.144

CC[C@@H]1C(=O)N(C)c2cnc(Nc3ccc(C(=O)N[C@H]4CC[C@H](N5CCN(CC6CC6)CC5)CC4)cc3OC)nc2N1C(C)C [volasertib]
active: YLPM1 -0.265
inactive: YAE1 -0.101 | YBX1 0.508 | YES1 -0.038 | YIPF4 0.134 | YIPF5 isoform 3 0.058 | YIPF6 -0.037 | YOD1 -0.247 | YPEL5 -0.022

O=C(CCCCCCC(=O)Nc1ccccc1)NO [vorinostat]
inactive: YAE1 0.044 | YBX1 -0.056 | YES1 0.069 | YIPF4 -0.046 | YIPF5 isoform 3 0.156 | YIPF6 -0.035 | YLPM1 0.024 | YOD1 0.033 | YPEL5 0.028

CCN(CC)Cc1ccc2cc(COC(=O)Nc3ccc(C(=O)NO)cc3)ccc2c1 [givinostat]
inactive: YAE1 -0.017 | YBX1 -0.056 | YES1 0.016 | YIPF4 -0.048 | YIPF5 isoform 3 -0.053 | YIPF6 -0.028 | YLPM1 0.061 | YOD1 0.024 | YPEL5 -0.009

CN(CCOc1ccc(C[C@@H]2SC(=O)NC2=O)cc1)c1ccccn1 (racemic) [rosiglitazone]
inactive: YAE1 0.062 | YBX1 -0.074 | YES1 0.013 | YIPF4 0.005 | YIPF5 isoform 3 0.003 | YIPF6 0.027 | YLPM1 0.047 | YOD1 0.029 | YPEL5 -0.048

Cc1cccc(CC(=O)N2CCc3c2ccc(-c2cn(C)c4ncnc(N)c24)c3F)n1
inactive: YAE1 0.008 | YBX1 -0.024 | YES1 0.007 | YIPF4 -0.042 | YIPF5 isoform 3 0.06 | YIPF6 -0.006 | YLPM1 -0.05 | YOD1 0.041 | YPEL5 0.198

Cc1cc(SCc2sc(-c3ccc(C(F)(F)F)cc3)nc2C)ccc1OCC(=O)O
inactive: YAE1 0.021 | YBX1 -0.024 | YES1 0.06 | YIPF4 -0.04 | YIPF5 isoform 3 0.015 | YIPF6 -0.175 | YLPM1 0 | YOD1 0.061 | YPEL5 0.098

CS(=O)(=O)N1CCN(Cc2cc3nc(-c4cccc5[nH]ncc45)nc(N4CCOCC4)c3s2)CC1 [pictilisib]
inactive: YAE1 0.021 | YBX1 0.033 | YES1 0.093 | YIPF4 0.15 | YIPF5 isoform 3 0.027 | YIPF6 0.107 | YLPM1 0.065 | YOD1 -0.001 | YPEL5 0.172

CC[C@H](C)[C@H](NC(=O)[C@H]([C@@H](C)CC)N(C)C(C)=O)C(=O)N[C@H](C(=O)N[C@@H](CC(C)C)C(=O)[C@@]1(C)CO1)[C@@H](C)O [epoxomicin]
inactive: YAE1 0.118 | YBX1 -0.191 | YES1 0.009 | YIPF4 -0.005 | YIPF5 isoform 3 0.023 | YIPF6 0.013 | YLPM1 0.059 | YOD1 0.051 | YPEL5 -0.052

O=C(O)c1ccc2c(c1)nc(Nc1cccc(Cl)c1)c1ccncc12 [silmitasertib]
inactive: YAE1 -0.009 | YBX1 0.125 | YES1 0.004 | YIPF4 -0.006 | YIPF5 isoform 3 0 | YIPF6 0.02 | YLPM1 -0.009 | YOD1 0.021 | YPEL5 0.116

CN1CCC(CNc2ccc3ncc(-c4cccc(OC(F)(F)F)c4)n3n2)CC1
active: YOD1 -0.305
inactive: YAE1 0.057 | YBX1 0.348 | YES1 -0.326 | YIPF4 0.101 | YIPF5 isoform 3 -0.288 | YIPF6 0.155 | YLPM1 -0.113 | YPEL5 -0.094

COC(=O)[C@H](CCSC)NC(=O)c1ccc(NC[C@@H](N)CS)cc1-c1ccccc1
inactive: YAE1 0.059 | YBX1 0.113 | YES1 -0.006 | YIPF4 0.088 | YIPF5 isoform 3 0.046 | YIPF6 0.041 | YLPM1 -0.014 | YOD1 -0.016 | YPEL5 -0.23

Cc1ccc(Sc2cncc3sc(C(N)=O)cc23)cc1
inactive: YAE1 -0.012 | YBX1 -0.124 | YES1 0.03 | YIPF4 -0.023 | YIPF5 isoform 3 0.071 | YIPF6 -0.018 | YLPM1 -0.008 | YOD1 0.009 | YPEL5 0.01

C[C@H](Nc1ncnc2nc[nH]c12)c1cc2cccc(Cl)c2c(=O)n1-c1ccccc1 [duvelisib]
inactive: YAE1 -0.021 | YBX1 -0.208 | YES1 0.062 | YIPF4 0.163 | YIPF5 isoform 3 -0.107 | YIPF6 0.259 | YLPM1 0.08 | YOD1 0.033 | YPEL5 -0.084

CS(=O)(=O)CCNCc1ccc(-c2ccc3ncnc(Nc4ccc(OCc5cccc(F)c5)c(Cl)c4)c3c2)o1 [lapatinib]
inactive: YAE1 -0.052 | YBX1 0.317 | YES1 0.057 | YIPF4 -0.13 | YIPF5 isoform 3 -0.163 | YIPF6 0.061 | YLPM1 -0.028 | YOD1 0.01 | YPEL5 -0.113

Cc1ccc(NC(=O)c2cccc(N(C)C)c2)cc1NC(=O)c1ccc(O)cc1
inactive: YAE1 0.009 | YBX1 0.011 | YES1 0.037 | YIPF4 0.025 | YIPF5 isoform 3 -0.138 | YIPF6 0.024 | YLPM1 -0.023 | YOD1 -0.028 | YPEL5 0.081

c1cn2cc(-c3ccc4cn[nH]c4c3)nc(Nc3ccc(N4CCOCC4)cc3)c2n1 [entospletinib]
inactive: YAE1 -0.07 | YBX1 0.162 | YES1 -0.219 | YIPF4 -0.015 | YIPF5 isoform 3 -0.161 | YIPF6 -0.046 | YLPM1 -0.105 | YOD1 -0.013 | YPEL5 0.009

Cn1c2cc(S(C)=O)sc2c2cnn(Cc3cccc(N)c3)c(=O)c21 (centres undefined)
inactive: YAE1 0.046 | YBX1 0.183 | YES1 0.053 | YIPF4 -0.06 | YIPF5 isoform 3 0.043 | YIPF6 -0.097 | YLPM1 -0.057 | YOD1 -0.04 | YPEL5 0.132

Cc1ncc(-c2ccnc(Nc3ccc(S(C)(=O)=O)cc3)n2)n1C(C)C
inactive: YAE1 0.042 | YBX1 0.013 | YES1 -0.051 | YIPF4 -0.005 | YIPF5 isoform 3 -0.03 | YIPF6 -0.023 | YLPM1 -0.011 | YOD1 -0.018 | YPEL5 0.036

CC[C@@H]1C(=O)N(C)c2cnc(Nc3ccc(C(=O)NC4CCN(C)CC4)cc3OC)nc2N1C1CCCC1
inactive: YAE1 -0.022 | YBX1 0.262 | YES1 0.129 | YIPF4 0.022 | YIPF5 isoform 3 0.088 | YIPF6 -0.001 | YLPM1 -0.016 | YOD1 -0.099 | YPEL5 0.024

Cc1ccc(C(=O)N(CCCN)[C@@H](c2nc3cc(Cl)ccc3c(=O)n2Cc2ccccc2)C(C)C)cc1 [ispinesib]
inactive: YAE1 0.063 | YBX1 -0.093 | YES1 -0.097 | YIPF4 -0.024 | YIPF5 isoform 3 0.08 | YIPF6 0.02 | YLPM1 0.034 | YOD1 -0.042 | YPEL5 -0.039

— the supplement of paper PMC10849652
